According to PubChem BioAssay (NCI):
About 79,000 compounds went through this panel and 15% of them were active in at least one assay; those are over-represented in the sample as a whole. Active and inactive are the calls of the source. Rule as the data show it: active = growth inhibition above about 70%; inactive = the rest.

What was measured:
[1] = NCI Yeast Anticancer Drug Screen. Data for the rad14 strain (AID 159);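 also: 0% = growth of vehicle-treated control cultures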; details: S. cerevisiae rad14 strain growth inhibition; at 100.0 µM; stronger effect = higher value
Procedure, shortened: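 Compound-treated yeast with a defined DNA-repair lesion; growth inhibition normalised to vehicle-treated cultures.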

[2] = NCI Yeast Anticancer Drug Screen. Data for the sgs1 mgt1 strain (AID 161);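 also: 0% = growth of cultures given vehicle only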; details: S. cerevisiae sgs1 mgt1 strain, stronger effect = higher value
Procedure, shortened: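 Yeast cells carrying a defined DNA-repair defect were exposed to test compounds. Growth inhibition was measured relative to vehicle-treated controls.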

[3] = NCI Yeast Anticancer Drug Screen. Data for the CLN2oe strain (AID 163);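 also: 0% = growth of vehicle-only control cultures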; details: S. cerevisiae CLN2oe strain, stronger effect = higher value
Procedure, shortened: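 Whole-cell yeast growth assay. A strain engineered for altered cell-cycle control received compound, and inhibition relative to vehicle-treated cultures was recorded.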

[4] = NCI Yeast Anticancer Drug Screen. Data for the cln2 rad14 strain (AID 165);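 also: 0% = growth equal to vehicle treated cultures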; details: S. cerevisiae cln2 rad14 strain, stronger effect = higher value
Procedure, shortened: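 Yeast strain cln2 rad14, bearing defects in cell cycle control and DNA repair, serves as the test system; values reflect growth inhibition compared with vehicle.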

[5] = NCI Yeast Anticancer Drug Screen. Data for the bub3 strain (AID 167); details: S. cerevisiae bub3 mutant strain, stronger effect = higher value
Procedure, shortened: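 Growth of a checkpoint-deficient yeast mutant is measured after compound exposure. Values represent inhibition relative to vehicle.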

[6] = NCI Yeast Anticancer Drug Screen. Data for the wt2 strain (AID 169);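 also: 0% = growth of vehicle-treated yeast cultures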; details: S. cerevisiae wt2 strain growth inhibition, stronger effect = higher value
Procedure, shortened: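 Treated yeast vs. vehicle-treated yeast: growth inhibition determined.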

[7] = NCI Yeast Anticancer Drug Screen. Data for the mlh1 strain (AID 171);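 also: 0% = growth of vehicle-treated control cultures of the same strain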; details: S. cerevisiae mlh1 strain growth inhibition, stronger effect = higher value
Procedure, shortened: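 A yeast strain with a defined genetic lesion serves as the test organism. Cultures receive compound or vehicle, and growth is measured.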

[8] = NCI Yeast Anticancer Drug Screen. Data for the sgs1 strain (AID 173);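 also: 0% = growth of vehicle-only control cultures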; details: S. cerevisiae sgs1 mutant, stronger effect = higher value
Procedure, shortened: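 A genetically defined yeast mutant is incubated with the test compound, and its growth is compared to that of the same strain given vehicle.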

[9] = NCI Yeast Anticancer Drug Screen. Data for the rad18 strain (AID 177); details: S. cerevisiae rad18 mutant growth inhibition, stronger effect = higher value
Procedure, shortened: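 Measured value is growth inhibition of a yeast strain bearing a DNA repair alteration, referenced to vehicle-treated cells.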

[10] = at 5.0 µM (retest, dose inferred, filed as 0.5)
[11] = at 50.0 µM (retest, dose inferred, filed as 5.0)

Measured: growth inhibition

c1ccc([P+](CCN2Cc3ccccc3C2)(c2ccccc2)c2ccccc2)cc1
active: [1] 70% | [2]; [11] 97% | [2]; at 50.0 µM 82% | [3]; at 100.0 µM 93% | [4]; at 50.0 µM 76% | [5]; [11] 98% | [5]; at 50.0 µM 79.1% | [5]; at 100.0 µM 94% | [6]; at 100.0 µM 93% | [7]; at 100.0 µM 95% | [8]; at 100.0 µM 96% | [9]; at 3.7 µM 71% | [9]; at 33.0 µM 74% | [9]; at 100.0 µM 96%
inactive: [2]; [10] 22% | [3]; at 1.2 µM 19% | [3]; at 3.7 µM 11% | [3]; at 11.0 µM 29% | [3]; at 33.0 µM 50% | [4]; [10] 23% | [4]; [11] 25% | [5]; at 1.2 µM 7% | [5]; at 3.7 µM 39% | [5]; [10] 21% | [5]; at 11.0 µM 31% | [5]; at 33.0 µM 64% | [6]; at 1.2 µM -45% | [6]; at 3.7 µM -19% | [6]; at 11.0 µM 11% | [6]; at 33.0 µM 31% | [7]; at 1.2 µM -39% | [7]; at 3.7 µM 18% | [7]; at 11.0 µM 32% | [7]; at 33.0 µM 60% | [8]; at 1.2 µM 13% | [8]; at 3.7 µM 35% | [8]; at 11.0 µM 53% | [8]; at 33.0 µM 67% | [9]; at 1.2 µM 49% | [9]; at 11.0 µM 58%
